PNC assembly inh: blocks assembly of the perinucleolar compartment; PC3M PTB-GFP, PNC prevalence imaging, 16 h; active compounds read low; activity change (PNC), negative = inhibition, % at 10 µM; hit rate 3.1% among 140,000;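 active means readout at or below -70, meaning at least 70% loss of cells showing the perinucleolar compartment, a nuclear body marking cancer cells; inconclusive means readout between -30 and a set limit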;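 further: plate controls were DMSO wells for no effect and camptothecin positive control wells for full effect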
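Compounds are pinned in duplicate onto adhered PC3M cells stably expressing GFP-tagged PTB and incubated 16 h at 37 C. Cells are then fixed, nuclei stained with Hoechst, and PNC-positive cells counted.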
HttQ103 aggreg: reduces HttQ103-GFP aggregates in PC12 cells. AID 1688. hit rate 1.1% among 220,000. Potency, µM (titrated, usually from 46.1 µM), for inactives: top-dose activity change, negative = inhibition, most hits filed as inhibitors. PC12 HttQ103-GFP aggregates, Acumen cytometry, 40 h; further: potency means the concentration at half of the fitted maximal effect; on the % scale 0 is the no-effect control and ±100 the full control effect; nearly all actives have a fitted effect of over 60% in size
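PC12/HTTQ103-GFP, ecdysone-inducible; teb 100 nM; cpd qHTS titration; GFP aggregates read on laser cytometer, Ex 488/Em 500-530 nm.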
HTT ATP protect: Huntington cell model cytoprotection by ATP luminescence; Potency, µM (series often up to 56.4 µM), without a hit: cytoprotection (ATP increase), usual class: activators; hit rate 0.14% among 230,000; PC12 HTT-Q103 induced, cytoprotection, ATP luminescence, 40 h; further: potency means the concentration at half of the fitted maximal effect; % of control where 0% means no effect; nearly all actives have a fitted effect of over 45% in size
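Compounds added alongside 100 nM tebufenozide, which induces toxic Q103 huntingtin exon 1-GFP in stable PC12 cells; surviving cells quantified by luminescent ATP measurement. Medium: phenol red-free DMEM, 5% equine and 5% calf serum.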
* marks the source's active call; other numbers are inactive results; u = inconclusive; x = no result shown; [ ] = dose if it differs, or a comment. Many of the other results were omitted from the sample, so hits are more common in it than they were. Unless noted, the call rests on the fitted dose curve; in most records, active means well fitted curve in the direction sought with a large enough effect; inconclusive means small, poorly fitted or top-dose-only effect, or another doubt; inactive means no such curve, though single readings can be large; an effect the other way counts as inactive or inconclusive.

SMILES	PNC assembly inh	HttQ103 aggreg	HTT ATP protect
COc1ccc(CNc2ncnc(N)n2)cc1	-101*	-21%	-5%
Cc1c(Cl)cccc1NC(=O)N1CCCC1	x	25%[9.22 µM]	20%[10 µM]
COc1ccc(-c2cnc3nc(/N=C/N(C)C)nn3c2/N=C/N(C)C)cc1	x	5%	9%[10 µM]
O=C(COC(=O)c1cc(-c2ccco2)nc2ccccc12)NCc1ccc2c(c1)OCO2	-100*	3%	9%[10 µM]
C=CCSc1nc2ccccc2c(=O)n1Cc1ccco1	x	x	-15%[10 µM]
CCOC(=O)Nc1ccc2c(CN3C(=O)NC(CC)(CC)C3=O)cc(=O)oc2c1	2	15%[9.22 µM]	16%
O=C1C=C(c2ccccc2)OC(=O)C1C(=O)c1ccccc1 (centres undefined)	-100*	-4%[9.22 µM]	-8%[10 µM]
CC1=C(CO)C(=O)OC([C@@H](C)C2CC[C@H]3C4C[C@H]5O[C@]56[C@@H](O)C=CC(=O)[C@]6(C)C4CC[C@]23C)C1 (some centres undefined)	x	u	3.5µM*
Cc1cc(C(F)(F)F)n2nc(C(=O)O)c(Cl)c2n1	-90*	24%	7%
CCOc1ccc(C(=O)Nc2nnn(CC)n2)cc1	-20	9%	-98%[10 µM]
O=C(Cn1c(=O)oc2ccccc21)Nc1ccccc1N1CCOCC1	x	-9%	-14%
Cc1cc(C)c2sc(C)[n+](CCCS(=O)(=O)[O-])c2c1	x	31%[9.22 µM]	21%[10 µM]
O=C(CCn1c(=O)oc2ccccc21)NCCN1CCOCC1	x	8%[9.22 µM]	31%[10 µM]
CC(C)c1ccccc1S(=O)(=O)c1cc(N)c2ncccc2c1[N+](=O)[O-]	x	x	7.9µM*
O=C(/C=C/c1ccccc1Cl)N(Cc1ccccc1)C1CCS(=O)(=O)C1 (centres undefined)	-21	16%	-5%[10 µM]
N#C/C(=C(/O)COC(=O)CSc1ccc2ccccc2c1)c1nc2ccccc2[nH]1	-80*	22%	14%[1.9 µM]
CC1CCN(CCOc2ccccc2-c2ccccc2)CC1	-105*	8%	36%[10 µM]
CCn1c2ccccc2c2nnc(SCC(=O)Nc3c(C)n(C)n(-c4ccccc4)c3=O)nc21	-21	12%	-9%
CC(C)(C)NCCOCCOc1ccccc1-c1ccccc1	-106*	-5%	0%[10 µM]
C=C1C(=O)C=C2CN(C(=O)c3ccccc3)[C@@](Cc3ccc(F)cc3)(C(=O)OC)[C@@H]12	-119*	5µM*	-111%
CC(C)CNC(=O)CC(=O)N/N=C/c1ccc(Br)cc1	28	u	-34%
c1ccc(CCc2ccccc2-c2nc(-c3cccnc3)no2)cc1	34	20µM*	-13%
CCCS(=O)(=O)n1nc(-c2ccccc2)cc1N	u	1%	4%
CCCCC(C)n1[nH]c(=O)c2c(C)cc(C)nc21 (centres undefined)	x	12%[9.22 µM]	33%[10 µM]
CCn1c(SCC(=O)NCc2ccco2)nnc1C(C)C	u	25%	-1%
SMILES	PNC assembly inh	HttQ103 aggreg	HTT ATP protect
Cc1cccc(-c2nc(CSCC(=O)N3CCN(Cc4ccc5c(c4)OCO5)CC3)c(C)o2)c1	5	10µM*	-1%[10 µM]
COc1ccc(-c2nc(C=O)cs2)cc1	x	-9%[9.22 µM]	2%[10 µM]
O=C(Nc1cccc(S(=O)(=O)N2CCCCC2)c1)c1ccc2ccccc2n1	-9	-24%	6%[10 µM]
CCCC(=O)Nc1cc(C(=O)O)ccc1S(=O)(=O)c1ccc(C)cc1	-113*	9%	x
Cc1nn(Cc2ccc([N+](=O)[O-])cc2)c(=O)n1-c1ccc(F)cc1	-23	-13%	-10%[10 µM]
CCOC(=O)c1cc(CN2CCOCC2)oc1-c1ccccc1	-6	9%	-2%
CCOC(=O)C(=CNCC(=O)OC)C(=O)OCC	2	6%	11%[10 µM]
O=C1c2ccccc2-c2onc3ccc(NCc4ccco4)c1c23	-16	4%[9.22 µM]	-27%
CCC(C(=O)NC1CCCCC1)N(Cc1cccs1)C(=O)c1snc(C(N)=O)c1N (centres undefined)	x	5%	-14%
CCN(CC)S(=O)(=O)c1ccc(Oc2ccc(S(=O)(=O)N(CC)CC)cc2)cc1	u	2.8µM*	-19%
COc1cc(/C=N/NC(=O)C(=O)/C=C2\NC3(CCCC3)Cc3ccccc32)ccc1O	17	3%	4%[1.9 µM]
COc1cc(OC)c(OC)cc1/C=N/Nc1nc2ccccc2[nH]1	x	-1%[9.22 µM]	3%[10 µM]
Cn1c(=O)oc2cc(S(=O)(=O)N3CCCC(C(=O)NCCN4CCOCC4)C3)ccc21 (centres undefined)	-24	-2%	-6%
O=S(=O)(Nc1ccc2c(c1)OCCO2)c1cccs1	38	-13%	-20%[0.074 µM]
Cc1cc(C)c(S(=O)(=O)NCc2ccncc2)c(C)c1	u	6.3µM*	35%
COCCN(CCOC)S(=O)(=O)c1ccc(Cl)nc1	x	5%[9.22 µM]	23%[10 µM]
CCC/C=N/NC(=O)c1[nH]c2c([N+](=O)[O-])cccc2c1C	-113*	u	-37%[10 µM]
O=C(O)Cn1cc2c(n1)CCCCC2	u	u	11%
CNC(=O)COC(=O)c1ccc(Cl)c(S(=O)(=O)N2CCCC2)c1	x	u	2.8µM*
Cc1ccc(-n2c(SCC(=O)Nc3ccc(C(=O)O)cc3)nnc2-c2ccncc2)cc1	x	11%[9.22 µM]	1%[10 µM]
COc1ccc(C(=O)n2cc(C(=O)c3cc(C)ccc3O)cn2)cc1OC	135	18%	-15%[0.074 µM]
Cc1ccc(OCC(=O)c2cc(C)n(C)c2C)c([N+](=O)[O-])n1	-121*	-8%	6%[10 µM]
O=[N+]([O-])c1cccc(CSc2ncnc3ccccc23)c1	x	15%	2.2µM*
CS(=O)(=O)N1CCCC(C(=O)NC2CCCCCCC2)C1 (centres undefined)	-17	-10%	5%[10 µM]
CCC1CCCCN1C(=O)COc1ccccc1NC(C)=O (centres undefined)	x	-5%	6%
SMILES	PNC assembly inh	HttQ103 aggreg	HTT ATP protect
CCc1nc(-c2ccccc2)c2ccccn12	x	0%	-15%
C/C(=C\C(=O)O)C(=O)Nc1nccs1	u	0.11µM*	2%
Nc1nc(N)nc(-c2cc(Cl)ccc2Cl)n1	x	1%	7.9µM*
COc1ccc(Oc2ccc(N/C=C3/CCCC3=O)cc2)cc1	55	17%	-35%[10 µM]
CC(=O)N1CC=C2C(C#N)=C(N)C(C#N)(C#N)[C@H](c3ccoc3)[C@H]2C1	u	-1%	-1%[10 µM]
O=C1c2cccc3c([N+](=O)[O-])ccc(c23)C(=O)N1Cc1cccnc1	x	35µM*	-37%
CCCNC1=C(N(C(C)=O)c2cccc(F)c2)C(=O)c2ccccc2C1=O	-90*	11µM*	-76%[10 µM]
COc1cc(C(=O)OCC(=O)N(C)Cc2ccccc2)cc(OC)c1OC	-100*	9%	-3%[10 µM]
CC(OC(=O)CN(C)S(=O)(=O)c1ccc(Cl)cc1)C(=O)Nc1ccc(N2CCOCC2)cc1 (centres undefined)	13	17%	-20%[10 µM]
COc1ccc(N(Cc2ccccc2)C(=O)CSc2nnc(Cn3nnc4ccccc43)o2)cc1	56	u	-12%
Brc1ccc(-c2nnc(-c3ccccc3Br)o2)cc1	20	-29%	-93%
Cc1cc(/C=C2\SC(=Nc3ccc(F)cc3)NC2=O)c(C)n1-c1ccc(S(N)(=O)=O)cc1	-99*	u	-75%
O=c1[nH]c(CO)nc2c1oc1ccccc12	11	12%	17%[10 µM]
O=C(Nc1ccc(F)cc1F)Nc1ccc(F)cc1F	x	1%[9.22 µM]	8%[10 µM]

Screening results as filed in PubChem.
